Screens (PubChem)
The list is not random: actives were taken first. Their share in the collection is about 28%.
D1 mod: D1 CRE-luciferase signal change, two-sided – cell-based, HEK293 D1, dopamine EC30, D1 allosteric modulator project, primary screen; B-score at 10 µM; hit rate 5.9% among 58,000; AID 641, 2007; dopamine EC30 potentiation; actives deviate in either direction;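 active = luminescence count or its row- and column-corrected plate score outside the 99.7% band of the plate's sample wells, on either side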
hDAT+cocaine: changed hDAT dopamine uptake under cocaine IC80, either direction, primary screen, cocaine antagonist project, cell-based, LLC-PK1 hDAT, [14C]-dopamine uptake, MLSMR; LLC-PK1 hDAT cells, [14C]-dopamine uptake with cocaine IC80; actives deviate in either direction; B-score at 10 µM; hit rate 1.3% among 110,000;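 active = Z score or B-score, a plate-position-corrected score, falls beyond the plate's 99.7% confidence bounds, in either direction; inactive = both scores lie inside the 99.7% bounds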
Target sequence (Q01959 whole entry, looked up): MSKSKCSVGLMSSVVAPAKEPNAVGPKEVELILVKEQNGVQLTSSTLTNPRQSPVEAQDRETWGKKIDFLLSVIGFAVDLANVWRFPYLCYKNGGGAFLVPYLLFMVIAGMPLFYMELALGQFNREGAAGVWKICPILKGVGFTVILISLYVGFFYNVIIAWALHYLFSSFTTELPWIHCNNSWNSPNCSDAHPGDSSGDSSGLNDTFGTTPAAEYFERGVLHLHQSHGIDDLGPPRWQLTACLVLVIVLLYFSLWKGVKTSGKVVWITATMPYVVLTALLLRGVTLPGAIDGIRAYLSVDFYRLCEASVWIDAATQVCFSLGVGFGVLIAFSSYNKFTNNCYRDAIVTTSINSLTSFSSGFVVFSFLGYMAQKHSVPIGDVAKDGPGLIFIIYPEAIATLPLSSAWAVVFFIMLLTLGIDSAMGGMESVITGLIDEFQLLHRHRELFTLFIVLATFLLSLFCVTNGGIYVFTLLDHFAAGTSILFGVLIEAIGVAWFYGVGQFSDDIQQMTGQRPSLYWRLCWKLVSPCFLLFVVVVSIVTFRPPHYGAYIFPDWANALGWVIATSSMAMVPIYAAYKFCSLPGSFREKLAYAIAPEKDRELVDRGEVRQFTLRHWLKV
CYP2C9 act: human CYP2C9 activators, primary screen, biochemical, luminescence | hit rate 1.4% among 96,000 | recombinant CYP2C9, luciferin-H conversion; stronger effect = higher value; factor 1 = untreated enzyme, 0 = blocked | activation factor at 5 µM | Cytochrome P450 2C9 (Homo sapiens), P11712;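 active = activation factor of 2 or more for CYP2C9 at a 5 µM dose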
CYP2C19 activ: human CYP2C19 activators, primary screen, biochemical, luminescence. recombinant CYP2C19, luciferin-H EGE luminescence; stronger effect = higher value; 0 = fully inhibited enzyme, 1 = untreated enzyme. 96,000 tested, under 10 active. Cytochrome P450 2C19 (Homo sapiens), P33261. AID 1025, 2008. activation factor at 5 µM;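 active = activation factor of at least 2 at 5 µM in the primary screen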
CYP2C9 inh: blockers of cytochrome P450 2C9 activity – biochemical, luminescence, ADME assay, primary screen; P11712; CYP2C9 Supersomes, luciferin-H conversion; inhibition, % at 5 µM; hit rate 20% among 96,000;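 active = blocking of liver enzyme CYP2C9 beyond about 50% at 5 µM, limit read from the data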
CYP2C19 inhib: blockers of cytochrome P450 2C19 activity – biochemical, luminescence, ADME assay, primary screen. hit rate 21% among 96,000. CYP2C19 Supersomes, luciferin-H EGE luminescence, 30 min. inhibition, % at 5 µM;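 active = CYP2C19 inhibition above a set limit at 5 µM in the primary screen, cut at about 50% in these data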
Large screens that a line does not name were inactive.

COc1cc(OC)nc(NC(=O)COC(=O)C2CCCCC2)n1	none (no result: D1 mod)
CSc1ccc2c(c1)N(CCC1CCCCN1C)c1ccccc1S2 (stereo not given)	D1 mod -6.33 (no result: CYP2C9 act, CYP2C19 activ, CYP2C9 inh, CYP2C19 inhib)
C=CCOc1ccccc1C1NC(=O)NC(C)=C1C(=O)NCc1ccccc1 (stereo not given)	none (no result: D1 mod)
COc1cccc(NC(=O)CC2(CC(=O)O)CCCC2)c1	none
CCOc1ccc(-c2nc(-c3ccccc3C)no2)cc1	none
O=C(c1ccco1)N1CCN(C2CCCC2)CC1	none (no result: hDAT+cocaine)
Cc1ccc(CNC(=O)CCNC(=O)Cn2ccc3ccccc3c2=O)o1	none
CNC(=O)C(Sc1nc(C)nc2c1oc1ccccc12)C(C)=O (stereo not given)	CYP2C9 inh 61.3, CYP2C19 inhib 54.6 (no result: D1 mod)
CCC(Oc1ccccc1)C(=O)Nc1ccc(S(=O)(=O)Nc2cnc3ccccc3n2)cc1 (stereo not given)	none (no result: D1 mod)
Oc1ccc(Nc2nc(NCC3CCCO3)c3ccccc3n2)cc1 (stereo not given)	D1 mod -2.9
CC(C)CN1C(=O)c2ccccc2C1(O)Cc1ccccc1 (stereo not given)	none (no result: D1 mod, CYP2C9 act, CYP2C19 activ, CYP2C9 inh, CYP2C19 inhib)
O=C(C1CCN(S(=O)(=O)c2cccc3cccnc23)CC1)N1CCN(C2CCCC2)CC1	none (no result: hDAT+cocaine, CYP2C9 act, CYP2C19 activ, CYP2C9 inh, CYP2C19 inhib)
COc1cccc(CN2CCN(C(=O)c3cccc(F)c3)CC2)c1	none (no result: hDAT+cocaine, CYP2C9 act, CYP2C19 activ, CYP2C9 inh, CYP2C19 inhib)
COc1ccccc1OCCCCCc1c(C)n[nH]c1C	CYP2C19 inhib 54.3
CCOC(=O)c1c(NC(=O)CC2Nc3cc(C)c(C)cc3NC2=O)sc(C)c1C (stereo not given)	CYP2C9 inh 69 (no result: D1 mod)
O=C(NCCCn1ccnc1)c1cc(-c2cccs2)on1	CYP2C19 inhib 79
Nc1nonc1NC(=O)CSc1nc2ccccc2s1	CYP2C19 inhib 79.1
O=C(c1ccncc1)c1ccc(NS(=O)(=O)c2ccc(Br)s2)cc1	CYP2C9 inh 99 (no result: D1 mod)
CCOc1cc2[nH]c(=O)n(CCCC(=O)NCc3ccc(OC)cc3)c(=O)c2cc1OCC	none (no result: D1 mod)
CCC1CCCCN1C(=O)c1c[nH]c2ccc(S(=O)(=O)N(C)c3ccc(Cl)cc3)cc2c1=O (stereo not given)	CYP2C9 inh 83.2, CYP2C19 inhib 74.1 (no result: D1 mod)
O=C(c1ccc(S(=O)(=O)N2CCOCC2)cc1)N1CCN(c2cccc(Cl)c2)CC1	none
O=S(=O)(Nc1cccc(CCc2ccccn2)c1)c1ccc2ccccc2c1	CYP2C19 inhib 99.3 (no result: D1 mod)
Cc1cc(C)cc(Oc2ccccc2C=O)c1	none (no result: D1 mod)
Cn1c(Cn2c(=O)sc3ccccc32)nnc1SCC(=O)Nc1ccc(Cl)cc1	none (no result: CYP2C9 act, CYP2C19 activ, CYP2C9 inh, CYP2C19 inhib)
O=C(NCCc1c[nH]c2ccccc12)Nc1cccc2ccccc12	CYP2C19 inhib 86 (no result: D1 mod)
CC(C)NC(=S)NNC(=O)C12CC3CC(CC(C3)C1)C2	none (no result: D1 mod)
COc1ccc(-c2c(C#N)c(C)nc3c2C(=O)c2ccccc2-3)cc1	CYP2C19 inhib 57 (no result: D1 mod)
O=c1oc2ccccc2c2c1nc(C(F)(F)F)n2-c1ccccc1	none (no result: D1 mod)
Cc1cc2ncn(/N=C/c3ccc([N+](=O)[O-])o3)c2cc1C	none (no result: D1 mod)
N#Cc1c(NCCN)nc(-c2ccccc2)c2c1CCCC2	none (no result: D1 mod)
Cc1ccc(CNC(=O)C23CN(Cc4ccccc4)CC2C(c2ccc([N+](=O)[O-])cc2)=NO3)cc1 (stereo not given)	CYP2C19 inhib 58 (no result: D1 mod)
CCC(C)c1ccc(OCC(=O)Nc2ccc(Cl)cn2)cc1 (stereo not given)	none (no result: D1 mod)
O=C(O)/C=C\C(=O)Nc1ccccc1C#Cc1ccccc1	CYP2C9 inh 62.1 (no result: D1 mod)
Cc1cc(Cl)ccc1NC(=S)NCCC(c1ccccc1)c1ccccc1	CYP2C9 inh 84.9, CYP2C19 inhib 88.3 (no result: D1 mod)
Cc1ccc(-c2[nH]c3cc(C(=O)NCCCn4ccnc4)ccc3c(=O)c2O)cc1	none (no result: D1 mod, CYP2C9 act, CYP2C19 activ, CYP2C9 inh, CYP2C19 inhib)
O=C(Nc1ccccc1N1CCOCC1)C1Cc2ccccc2CN1C(=O)c1ccco1 (stereo not given)	CYP2C9 inh 67, CYP2C19 inhib 51 (no result: D1 mod)
CCOC(=O)c1c(NC(=O)CSc2nc(C)cc(C)c2C#N)sc(C(C)=O)c1C	none (no result: hDAT+cocaine)
O=C(c1ccc(Cl)cc1)c1ccc(OCC(O)CN2CCOCC2)cc1 (stereo not given)	none
Cc1cc(C)nc(SCCS(=O)(=O)Cc2ccc(Cl)cc2)n1	none (no result: D1 mod, CYP2C9 act, CYP2C19 activ, CYP2C9 inh, CYP2C19 inhib)
CCOc1ccc(C(=O)Nc2ccc(N3CCN(C)CC3)cc2)cc1Br	D1 mod -6.4 (no result: hDAT+cocaine)
FC(F)(F)c1ccccc1NC(=S)N1CCN(c2ncccn2)CC1	none (no result: D1 mod)
COC(=O)c1cc(=O)n(CCc2ccc(OC)cc2)c(=Nc2ccc(F)c(Cl)c2)s1	CYP2C9 inh 56 (no result: D1 mod)
C#CCOc1c(Br)cc(/C=N\NC(=O)CN2CCOCC2)cc1OCC	CYP2C9 inh 59 (no result: D1 mod)
CCc1ccccc1-n1c(-c2ccncc2)n[nH]c1=S	CYP2C9 inh 68, CYP2C19 inhib 68
Cc1c(Br)c([N+](=O)[O-])nn1C(C)C(=O)NCc1cccnc1 (stereo not given)	CYP2C9 inh 57, CYP2C19 inhib 76 (no result: D1 mod, hDAT+cocaine)
CCOC(=O)Cn1c(=O)oc2cc(S(=O)(=O)NCCc3ccc(C)cc3)ccc21	CYP2C9 inh 70.2, CYP2C19 inhib 50.0 (no result: D1 mod)
O=C(COC(=O)c1cccc(S(=O)(=O)N2CCOCC2)c1)Nc1nc(-c2ccccc2Cl)cs1	CYP2C9 inh 74, CYP2C19 inhib 67 (no result: D1 mod)
CCOC(=O)c1ccccc1NC(=O)CN(c1cccc(OC)c1)S(C)(=O)=O	CYP2C9 inh 94.6, CYP2C19 inhib 99.3
O=C(CS(=O)CC(=O)N(CC(=O)NC1CCCC1)C1CCCCC1)Nc1ccc(F)cc1 (stereo not given)	CYP2C9 inh 57
CCOc1ccc(N(C)S(=O)(=O)c2ccc3[nH]cc(C(=O)NCC4CCCO4)c(=O)c3c2)cc1 (stereo not given)	CYP2C9 inh 73.5
COc1ccc(-c2nnc3sc(CN4C(=O)c5ccccc5C4=O)nn23)cc1	none
O=C(Nc1ccc(S(=O)(=O)N2CCCCC2)cc1)c1ccccc1Cl	none (no result: D1 mod)
COc1ccccc1-c1nnc(NC(C)=O)s1	CYP2C9 act 2.1
CCC(C)[C@H](N)c1nnc(SCC(=O)Nc2cccc(Cl)c2)o1 (stereo not given in full)	CYP2C9 inh 50, CYP2C19 inhib 97
CN(C)c1ccc(NC(=O)Cn2c(=O)n(Cc3ccccc3)c(=O)c3ccccc32)cc1	none
Fc1ccc(Cn2nnc(-c3ccc(CN4CCOCC4)cc3)n2)cc1	hDAT+cocaine -8
CCOC(=O)N1CCN(C(=O)C2CCC(C(=O)N3CCN(C(=O)OCC)CC3)CC2)CC1 (stereo not given)	none (no result: hDAT+cocaine, CYP2C9 act, CYP2C19 activ, CYP2C9 inh, CYP2C19 inhib)
COc1ccc(-c2noc(CCC(=O)Nc3ccc(C)c(C)c3)n2)cc1	CYP2C9 inh 57.7
